Columns and labels:
[1] = molecular target: T1, Inhibitor of nuclear factor kappa-B kinase subunit epsilon (Homo sapiens) (UniProt Q14164); details: at 1 µM;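 further: reported values are averaged percent inhibition figures against human IKKε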
T1 sequence (whole entry): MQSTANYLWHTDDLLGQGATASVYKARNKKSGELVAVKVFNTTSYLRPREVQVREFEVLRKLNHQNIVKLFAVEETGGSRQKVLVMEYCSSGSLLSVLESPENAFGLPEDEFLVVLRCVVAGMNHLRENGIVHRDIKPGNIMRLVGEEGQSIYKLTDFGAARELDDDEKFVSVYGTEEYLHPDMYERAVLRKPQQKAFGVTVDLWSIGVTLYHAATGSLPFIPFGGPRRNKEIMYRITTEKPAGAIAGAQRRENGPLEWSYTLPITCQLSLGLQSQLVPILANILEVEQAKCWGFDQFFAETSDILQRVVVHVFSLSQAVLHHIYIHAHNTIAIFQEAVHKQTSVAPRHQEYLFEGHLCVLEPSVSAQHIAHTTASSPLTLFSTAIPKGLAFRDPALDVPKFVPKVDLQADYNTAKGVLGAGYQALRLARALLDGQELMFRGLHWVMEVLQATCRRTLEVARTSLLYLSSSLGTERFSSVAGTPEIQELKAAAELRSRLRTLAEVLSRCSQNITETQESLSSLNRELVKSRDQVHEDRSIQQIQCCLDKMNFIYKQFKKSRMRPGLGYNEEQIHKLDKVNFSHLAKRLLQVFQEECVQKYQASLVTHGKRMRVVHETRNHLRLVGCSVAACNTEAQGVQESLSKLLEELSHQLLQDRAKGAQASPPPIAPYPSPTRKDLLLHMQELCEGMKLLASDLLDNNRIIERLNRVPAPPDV

[2] = molecular target: T2, Serine/threonine-protein kinase Nek1 (Homo sapiens) (UniProt Q96PY6); details: at 0.1 µM
T2 sequence (whole entry): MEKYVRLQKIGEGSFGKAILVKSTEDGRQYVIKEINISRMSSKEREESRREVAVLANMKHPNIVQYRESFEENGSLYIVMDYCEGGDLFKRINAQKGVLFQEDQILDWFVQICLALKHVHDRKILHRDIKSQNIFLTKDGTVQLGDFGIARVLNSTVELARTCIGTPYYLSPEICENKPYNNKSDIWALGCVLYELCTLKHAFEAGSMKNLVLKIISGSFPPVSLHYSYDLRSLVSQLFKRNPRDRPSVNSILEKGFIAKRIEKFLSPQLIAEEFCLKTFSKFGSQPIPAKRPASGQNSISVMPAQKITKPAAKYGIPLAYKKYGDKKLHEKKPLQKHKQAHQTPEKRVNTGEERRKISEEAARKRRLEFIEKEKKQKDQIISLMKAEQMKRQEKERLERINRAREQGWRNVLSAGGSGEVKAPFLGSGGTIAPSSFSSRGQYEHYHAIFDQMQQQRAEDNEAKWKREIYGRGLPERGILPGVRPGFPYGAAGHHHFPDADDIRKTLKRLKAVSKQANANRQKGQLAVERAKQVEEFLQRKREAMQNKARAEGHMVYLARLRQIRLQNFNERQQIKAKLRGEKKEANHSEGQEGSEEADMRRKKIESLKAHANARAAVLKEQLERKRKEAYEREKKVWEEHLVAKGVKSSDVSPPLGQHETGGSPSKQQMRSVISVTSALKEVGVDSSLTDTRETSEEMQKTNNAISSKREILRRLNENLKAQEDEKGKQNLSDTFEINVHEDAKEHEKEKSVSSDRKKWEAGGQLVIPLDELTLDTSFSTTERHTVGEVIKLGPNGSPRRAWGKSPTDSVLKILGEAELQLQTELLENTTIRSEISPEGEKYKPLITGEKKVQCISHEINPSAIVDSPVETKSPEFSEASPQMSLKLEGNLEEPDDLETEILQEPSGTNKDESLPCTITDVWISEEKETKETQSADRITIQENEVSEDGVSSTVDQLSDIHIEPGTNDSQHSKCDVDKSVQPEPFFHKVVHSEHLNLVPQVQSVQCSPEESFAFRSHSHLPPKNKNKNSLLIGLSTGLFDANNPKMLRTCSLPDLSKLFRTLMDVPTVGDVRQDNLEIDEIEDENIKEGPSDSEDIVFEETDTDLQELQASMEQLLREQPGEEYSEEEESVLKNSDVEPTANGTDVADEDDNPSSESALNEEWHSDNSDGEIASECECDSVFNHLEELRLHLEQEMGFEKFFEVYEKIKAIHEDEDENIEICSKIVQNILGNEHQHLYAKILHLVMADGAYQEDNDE

[3] = molecular target: T2, Serine/threonine-protein kinase Nek1 (Homo sapiens); details: at 1 µM
[4] = molecular target: T3, Serine/threonine-protein kinase Nek2 (Homo sapiens) (UniProt P51955); details: at 0.1 µM
T3 sequence (whole entry): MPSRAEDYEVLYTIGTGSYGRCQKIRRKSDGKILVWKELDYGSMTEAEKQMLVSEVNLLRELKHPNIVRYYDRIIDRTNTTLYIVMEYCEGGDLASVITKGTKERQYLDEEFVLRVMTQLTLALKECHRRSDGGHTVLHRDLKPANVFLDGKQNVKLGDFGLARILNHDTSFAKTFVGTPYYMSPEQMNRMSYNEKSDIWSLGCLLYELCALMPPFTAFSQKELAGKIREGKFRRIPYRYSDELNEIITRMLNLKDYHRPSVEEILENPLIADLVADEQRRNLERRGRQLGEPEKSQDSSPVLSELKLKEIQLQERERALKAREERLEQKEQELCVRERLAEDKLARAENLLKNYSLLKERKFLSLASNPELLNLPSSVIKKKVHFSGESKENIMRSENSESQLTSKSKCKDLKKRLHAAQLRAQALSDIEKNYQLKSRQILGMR

[5] = molecular target: T3, Serine/threonine-protein kinase Nek2 (Homo sapiens); details: at 1 µM
[6] = molecular target: Serine/threonine-protein kinase Nek6 (Homo sapiens) (UniProt Q9HC98); details: at 0.1 µM
Serine/threonine-protein kinase Nek6 (Homo sapiens), sequence (Q9HC98 whole entry): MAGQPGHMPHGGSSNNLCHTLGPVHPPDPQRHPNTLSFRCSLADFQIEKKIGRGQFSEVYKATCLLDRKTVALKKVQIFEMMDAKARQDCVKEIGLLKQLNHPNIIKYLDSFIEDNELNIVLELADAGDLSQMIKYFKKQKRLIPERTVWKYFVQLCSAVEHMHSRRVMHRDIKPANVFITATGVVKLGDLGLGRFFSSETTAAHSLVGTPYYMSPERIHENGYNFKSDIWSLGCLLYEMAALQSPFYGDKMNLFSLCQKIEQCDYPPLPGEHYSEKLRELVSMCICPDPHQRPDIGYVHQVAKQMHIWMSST

[7] = molecular target: Serine/threonine-protein kinase Nek6 (Homo sapiens) (UniProt Q9HC98); details: at 1 µM
[8] = molecular target: Serine/threonine-protein kinase Nek7 (Homo sapiens) (UniProt Q8TDX7); details: at 0.1 µM
Serine/threonine-protein kinase Nek7 (Homo sapiens), sequence (Q8TDX7 whole entry, looked up): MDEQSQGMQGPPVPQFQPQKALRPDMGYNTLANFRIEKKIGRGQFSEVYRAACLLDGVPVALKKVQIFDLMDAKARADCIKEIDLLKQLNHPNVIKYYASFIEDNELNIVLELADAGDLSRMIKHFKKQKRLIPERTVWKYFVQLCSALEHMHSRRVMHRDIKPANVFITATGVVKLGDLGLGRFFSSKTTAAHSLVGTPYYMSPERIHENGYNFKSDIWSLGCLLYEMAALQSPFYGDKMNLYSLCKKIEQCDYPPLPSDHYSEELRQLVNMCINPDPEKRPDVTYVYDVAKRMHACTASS

[9] = molecular target: Serine/threonine-protein kinase Nek7 (Homo sapiens) (UniProt Q8TDX7); details: at 1 µM
[10] = molecular target: T4, Serine/threonine-protein kinase Nek9 (Homo sapiens) (UniProt Q8TD19); details: at 0.1 µM
T4 sequence (whole entry): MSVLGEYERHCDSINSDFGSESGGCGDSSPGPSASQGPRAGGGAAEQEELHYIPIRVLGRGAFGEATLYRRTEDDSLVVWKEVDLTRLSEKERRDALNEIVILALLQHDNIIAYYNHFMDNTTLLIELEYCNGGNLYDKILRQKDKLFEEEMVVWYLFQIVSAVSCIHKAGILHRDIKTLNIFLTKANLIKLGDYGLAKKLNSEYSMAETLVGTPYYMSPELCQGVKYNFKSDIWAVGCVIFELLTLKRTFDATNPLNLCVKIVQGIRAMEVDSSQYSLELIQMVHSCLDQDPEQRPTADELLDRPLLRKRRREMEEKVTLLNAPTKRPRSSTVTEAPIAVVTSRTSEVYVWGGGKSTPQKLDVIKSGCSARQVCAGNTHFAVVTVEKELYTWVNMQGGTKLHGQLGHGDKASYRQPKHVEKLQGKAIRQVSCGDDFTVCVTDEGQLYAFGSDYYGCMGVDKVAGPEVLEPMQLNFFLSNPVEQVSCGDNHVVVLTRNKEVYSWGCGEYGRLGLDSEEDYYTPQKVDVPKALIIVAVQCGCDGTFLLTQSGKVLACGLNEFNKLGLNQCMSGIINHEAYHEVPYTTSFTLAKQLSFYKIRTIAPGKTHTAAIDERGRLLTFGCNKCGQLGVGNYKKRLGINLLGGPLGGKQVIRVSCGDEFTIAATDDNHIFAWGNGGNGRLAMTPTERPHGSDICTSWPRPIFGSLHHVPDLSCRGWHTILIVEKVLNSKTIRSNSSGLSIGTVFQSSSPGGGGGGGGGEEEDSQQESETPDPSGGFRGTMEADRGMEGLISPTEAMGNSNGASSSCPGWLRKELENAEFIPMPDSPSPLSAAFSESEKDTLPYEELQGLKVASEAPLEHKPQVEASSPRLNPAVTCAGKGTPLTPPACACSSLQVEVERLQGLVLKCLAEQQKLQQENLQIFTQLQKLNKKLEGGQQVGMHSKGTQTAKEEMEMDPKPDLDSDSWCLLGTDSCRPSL

[11] = molecular target: T4, Serine/threonine-protein kinase Nek9 (Homo sapiens); details: at 1 µM
[12] = molecular target: Serine/threonine-protein kinase PLK1 (Homo sapiens) (UniProt P53350); details: at 0.1 µM
Serine/threonine-protein kinase PLK1 (Homo sapiens), sequence (P53350 whole entry): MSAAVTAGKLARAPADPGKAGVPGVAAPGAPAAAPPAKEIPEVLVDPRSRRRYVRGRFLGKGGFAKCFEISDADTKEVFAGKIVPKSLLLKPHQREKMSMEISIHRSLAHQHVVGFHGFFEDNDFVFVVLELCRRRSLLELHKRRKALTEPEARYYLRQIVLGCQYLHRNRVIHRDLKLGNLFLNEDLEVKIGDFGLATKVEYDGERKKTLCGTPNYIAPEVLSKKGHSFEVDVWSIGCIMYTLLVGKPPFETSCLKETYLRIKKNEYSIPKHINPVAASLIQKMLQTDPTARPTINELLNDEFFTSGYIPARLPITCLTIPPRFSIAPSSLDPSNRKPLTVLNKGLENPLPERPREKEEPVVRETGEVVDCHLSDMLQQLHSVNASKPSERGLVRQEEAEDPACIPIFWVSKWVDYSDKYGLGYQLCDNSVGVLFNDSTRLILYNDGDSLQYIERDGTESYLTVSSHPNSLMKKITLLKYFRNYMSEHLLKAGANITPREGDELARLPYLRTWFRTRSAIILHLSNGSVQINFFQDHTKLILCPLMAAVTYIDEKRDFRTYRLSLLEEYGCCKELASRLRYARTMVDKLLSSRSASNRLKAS

[13] = molecular target: Serine/threonine-protein kinase PLK1 (Homo sapiens) (UniProt P53350); details: at 1 µM
[14] = molecular target: T5, Dual specificity protein kinase TTK (Homo sapiens) (UniProt P33981); details: at 0.1 µM
T5 sequence (whole entry): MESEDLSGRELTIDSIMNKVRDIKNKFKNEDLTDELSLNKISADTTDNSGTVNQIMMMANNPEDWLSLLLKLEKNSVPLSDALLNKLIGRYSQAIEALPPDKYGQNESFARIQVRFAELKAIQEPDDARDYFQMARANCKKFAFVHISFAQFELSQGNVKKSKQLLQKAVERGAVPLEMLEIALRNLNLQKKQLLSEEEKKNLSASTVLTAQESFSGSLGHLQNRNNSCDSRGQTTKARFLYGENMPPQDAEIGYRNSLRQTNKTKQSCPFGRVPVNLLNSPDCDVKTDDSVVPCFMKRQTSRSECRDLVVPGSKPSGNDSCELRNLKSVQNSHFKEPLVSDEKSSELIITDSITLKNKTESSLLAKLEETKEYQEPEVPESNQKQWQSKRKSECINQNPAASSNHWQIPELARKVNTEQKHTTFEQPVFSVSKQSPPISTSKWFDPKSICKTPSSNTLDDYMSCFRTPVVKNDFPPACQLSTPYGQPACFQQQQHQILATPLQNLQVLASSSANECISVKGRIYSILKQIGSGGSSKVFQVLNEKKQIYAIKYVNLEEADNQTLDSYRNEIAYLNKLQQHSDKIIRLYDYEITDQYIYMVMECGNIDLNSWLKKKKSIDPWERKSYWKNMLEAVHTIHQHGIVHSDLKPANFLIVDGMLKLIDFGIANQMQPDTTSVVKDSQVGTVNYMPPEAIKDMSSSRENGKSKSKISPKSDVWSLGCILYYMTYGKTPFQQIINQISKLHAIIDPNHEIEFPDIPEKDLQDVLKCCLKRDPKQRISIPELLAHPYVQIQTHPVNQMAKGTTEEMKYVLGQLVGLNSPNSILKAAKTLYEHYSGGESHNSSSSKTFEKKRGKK

[15] = test system: T6, Receptor-type tyrosine-protein kinase FLT3 (Homo sapiens), P36888 [D835Y]; details: at 1 µM
T6 sequence (whole entry): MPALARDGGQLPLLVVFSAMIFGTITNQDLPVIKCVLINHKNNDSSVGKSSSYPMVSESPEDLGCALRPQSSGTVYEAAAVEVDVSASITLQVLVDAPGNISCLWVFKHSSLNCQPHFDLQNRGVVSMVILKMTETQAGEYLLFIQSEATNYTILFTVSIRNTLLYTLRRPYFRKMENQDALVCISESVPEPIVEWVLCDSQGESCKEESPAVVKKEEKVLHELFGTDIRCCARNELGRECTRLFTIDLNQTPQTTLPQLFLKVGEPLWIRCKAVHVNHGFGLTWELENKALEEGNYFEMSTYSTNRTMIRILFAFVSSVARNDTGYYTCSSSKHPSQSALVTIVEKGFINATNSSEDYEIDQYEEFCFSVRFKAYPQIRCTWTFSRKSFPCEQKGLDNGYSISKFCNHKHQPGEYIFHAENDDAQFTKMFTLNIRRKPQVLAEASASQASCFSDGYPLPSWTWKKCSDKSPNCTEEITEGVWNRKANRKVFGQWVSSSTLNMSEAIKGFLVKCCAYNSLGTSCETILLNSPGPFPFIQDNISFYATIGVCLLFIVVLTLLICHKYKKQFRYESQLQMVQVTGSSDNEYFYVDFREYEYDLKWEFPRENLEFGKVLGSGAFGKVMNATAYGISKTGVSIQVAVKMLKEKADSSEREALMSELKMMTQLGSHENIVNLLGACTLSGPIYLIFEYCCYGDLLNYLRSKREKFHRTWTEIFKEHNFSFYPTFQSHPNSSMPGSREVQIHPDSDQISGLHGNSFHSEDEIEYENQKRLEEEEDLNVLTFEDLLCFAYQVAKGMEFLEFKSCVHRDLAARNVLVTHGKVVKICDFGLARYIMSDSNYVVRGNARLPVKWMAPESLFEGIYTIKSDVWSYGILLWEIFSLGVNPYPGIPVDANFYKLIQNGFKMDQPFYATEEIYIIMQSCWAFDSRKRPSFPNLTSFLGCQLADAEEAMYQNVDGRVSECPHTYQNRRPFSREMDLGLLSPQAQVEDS

[16] = molecular target: Vascular endothelial growth factor receptor 3 (Homo sapiens) (UniProt P35916); details: at 0.1 µM
Vascular endothelial growth factor receptor 3 (Homo sapiens), sequence (P35916 whole entry): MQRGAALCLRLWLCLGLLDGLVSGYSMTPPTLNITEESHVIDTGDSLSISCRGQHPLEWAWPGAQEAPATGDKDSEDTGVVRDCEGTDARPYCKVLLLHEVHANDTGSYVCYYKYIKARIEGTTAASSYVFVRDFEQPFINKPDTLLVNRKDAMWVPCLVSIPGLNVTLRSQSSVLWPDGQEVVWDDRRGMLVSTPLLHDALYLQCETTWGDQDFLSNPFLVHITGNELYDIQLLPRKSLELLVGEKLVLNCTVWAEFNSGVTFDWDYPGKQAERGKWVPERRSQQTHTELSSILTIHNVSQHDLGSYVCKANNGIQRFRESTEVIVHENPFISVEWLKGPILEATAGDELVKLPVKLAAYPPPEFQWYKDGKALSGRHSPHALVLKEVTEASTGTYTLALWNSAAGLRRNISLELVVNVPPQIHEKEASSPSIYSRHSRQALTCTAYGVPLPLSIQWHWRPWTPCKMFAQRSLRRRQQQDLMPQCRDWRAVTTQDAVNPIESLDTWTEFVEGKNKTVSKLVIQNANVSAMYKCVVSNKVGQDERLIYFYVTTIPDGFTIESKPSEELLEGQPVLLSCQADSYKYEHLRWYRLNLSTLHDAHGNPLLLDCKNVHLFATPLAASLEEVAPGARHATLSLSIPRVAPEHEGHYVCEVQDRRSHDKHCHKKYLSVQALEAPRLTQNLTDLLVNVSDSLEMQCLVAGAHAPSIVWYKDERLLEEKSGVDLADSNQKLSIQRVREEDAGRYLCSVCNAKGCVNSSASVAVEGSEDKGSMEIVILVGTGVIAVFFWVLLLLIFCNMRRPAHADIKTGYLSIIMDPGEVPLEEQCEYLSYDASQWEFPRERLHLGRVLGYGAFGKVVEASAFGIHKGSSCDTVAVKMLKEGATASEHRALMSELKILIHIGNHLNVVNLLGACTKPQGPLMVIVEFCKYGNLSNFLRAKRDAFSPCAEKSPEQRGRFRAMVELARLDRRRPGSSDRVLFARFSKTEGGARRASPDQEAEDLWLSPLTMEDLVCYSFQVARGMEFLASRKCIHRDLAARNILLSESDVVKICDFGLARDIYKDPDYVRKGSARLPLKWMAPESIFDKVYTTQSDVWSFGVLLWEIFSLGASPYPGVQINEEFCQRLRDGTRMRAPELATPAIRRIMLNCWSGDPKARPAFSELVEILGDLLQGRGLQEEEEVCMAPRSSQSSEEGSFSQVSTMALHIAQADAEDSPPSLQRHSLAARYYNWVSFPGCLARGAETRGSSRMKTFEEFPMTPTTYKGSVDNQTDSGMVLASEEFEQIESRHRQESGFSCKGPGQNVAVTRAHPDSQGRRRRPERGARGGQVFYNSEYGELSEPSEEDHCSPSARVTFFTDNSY

[17] = molecular target: Vascular endothelial growth factor receptor 3 (Homo sapiens) (UniProt P35916); details: at 1 µM
[18] = molecular target: Macrophage colony-stimulating factor 1 receptor (Homo sapiens) (UniProt P07333); details: at 0.1 µM
Macrophage colony-stimulating factor 1 receptor (Homo sapiens), sequence (P07333 whole entry): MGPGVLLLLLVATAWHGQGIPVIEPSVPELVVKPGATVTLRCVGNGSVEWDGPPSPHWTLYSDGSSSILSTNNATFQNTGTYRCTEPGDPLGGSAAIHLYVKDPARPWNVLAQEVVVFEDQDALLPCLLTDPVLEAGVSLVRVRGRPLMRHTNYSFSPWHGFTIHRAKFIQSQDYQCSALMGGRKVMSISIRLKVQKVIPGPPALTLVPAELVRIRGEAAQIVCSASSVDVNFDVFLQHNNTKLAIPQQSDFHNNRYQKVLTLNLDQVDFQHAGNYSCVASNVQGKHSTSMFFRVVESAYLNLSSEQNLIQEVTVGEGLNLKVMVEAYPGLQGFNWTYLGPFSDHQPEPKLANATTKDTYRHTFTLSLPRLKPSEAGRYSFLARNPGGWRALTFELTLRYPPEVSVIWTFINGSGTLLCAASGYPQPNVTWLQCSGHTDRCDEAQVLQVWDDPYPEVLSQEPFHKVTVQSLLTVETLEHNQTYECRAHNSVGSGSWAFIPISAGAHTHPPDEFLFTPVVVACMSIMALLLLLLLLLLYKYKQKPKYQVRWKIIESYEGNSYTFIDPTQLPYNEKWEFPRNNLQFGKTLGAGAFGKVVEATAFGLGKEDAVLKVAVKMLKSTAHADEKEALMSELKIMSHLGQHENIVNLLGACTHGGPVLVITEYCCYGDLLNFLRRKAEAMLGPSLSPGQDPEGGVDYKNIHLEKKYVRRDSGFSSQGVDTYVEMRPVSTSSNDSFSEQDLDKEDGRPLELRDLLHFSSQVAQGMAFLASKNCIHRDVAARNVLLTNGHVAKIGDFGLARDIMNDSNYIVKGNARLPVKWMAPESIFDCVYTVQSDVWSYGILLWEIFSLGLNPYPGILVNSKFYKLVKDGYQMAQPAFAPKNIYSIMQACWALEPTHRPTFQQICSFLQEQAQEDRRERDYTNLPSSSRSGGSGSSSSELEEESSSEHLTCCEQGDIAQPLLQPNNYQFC

[19] = molecular target: Macrophage colony-stimulating factor 1 receptor (Homo sapiens) (UniProt P07333); details: at 1 µM
[20] = molecular target: Tyrosine-protein kinase Fyn (Homo sapiens) (UniProt P06241); details: at 0.1 µM
Tyrosine-protein kinase Fyn (Homo sapiens), sequence (P06241 2-537 limits assumed): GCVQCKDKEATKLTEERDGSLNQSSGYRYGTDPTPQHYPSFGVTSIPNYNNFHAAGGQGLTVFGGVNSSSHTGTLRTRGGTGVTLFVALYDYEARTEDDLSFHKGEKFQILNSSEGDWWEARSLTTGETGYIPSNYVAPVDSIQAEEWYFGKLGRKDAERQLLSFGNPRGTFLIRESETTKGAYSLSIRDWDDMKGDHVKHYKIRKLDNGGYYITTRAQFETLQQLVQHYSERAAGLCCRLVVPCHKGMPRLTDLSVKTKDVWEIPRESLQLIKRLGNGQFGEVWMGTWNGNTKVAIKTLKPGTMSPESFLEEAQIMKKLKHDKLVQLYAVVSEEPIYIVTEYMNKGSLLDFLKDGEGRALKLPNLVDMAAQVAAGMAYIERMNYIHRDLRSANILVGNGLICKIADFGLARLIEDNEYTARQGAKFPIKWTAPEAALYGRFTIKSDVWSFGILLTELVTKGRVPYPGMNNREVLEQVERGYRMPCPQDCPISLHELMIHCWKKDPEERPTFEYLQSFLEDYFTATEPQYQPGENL

SMILES	inhibition [1] [%]	inhibition [2] [%]	inhibition [3] [%]	inhibition [4] [%]	inhibition [5] [%]	inhibition [6] [%]	inhibition [7] [%]	inhibition [8] [%]	inhibition [9] [%]	inhibition [10] [%]	inhibition [11] [%]	inhibition [12] [%]	inhibition [13] [%]	inhibition [14] [%]	inhibition [15] [%]	inhibition [16] [%]	inhibition [17] [%]	inhibition [18] [%]	inhibition [19] [%]	inhibition [20] [%]
COc1cccc(-n2ncc3c(N/N=C/c4ccc(F)cc4)ncnc32)c1	8.08	2.09	4.05	3.93	2.32	2.71	3.01	1.25	3.29	1.55	6.76	1.91	4.22	7.93	12.3	7.04	6.84	6.04	5.69	8.43
Fc1ccc(-c2cc(-c3c[nH]nc3-c3ccccn3)ccn2)cc1	7.34	2.81	0.44	4.38	3.61	4.06	7.77	6.08	4.43	7.41	12.6	3.3	3.1	11.3	0.71	-1.38	1.05	0.08	3.27	3.45
Nc1ncc(-c2cccc(S(N)(=O)=O)c2)c2scc(-c3ccc(F)c(Cl)c3)c12	6.28	1.83	3.98	4.7	4.74	2.28	3.81	3.41	-0.15	5.04	-0.67	4.55	2.5	5.8	-1.46	5.73	12.6	6.9	43.7	7.81
